From ChEMBL document CHEMBL4513146, “CO-ADD screening of Karazin Kharkiv National University (Ukraine) compounds”
Potency and affinity values are given separately.

Experiments:
Klebsiella pneumoniae = settings: Concentration 32 ug.mL-1;; ASSAY_TEST Inhibition of Bacterial Growth; detection method Absorption (OD600); MEDIA CAMHB; plate type 384well; NBS; CORNING #3640; time 18 hr
Candida albicans = settings: Concentration 32 ug.mL-1; ASSAY_TEST Inhibition of Fungal Growth; detection method Absorption (OD530)
Cryptococcus neoformans = settings: Concentration 32 ug.mL-1; ASSAY_TEST Inhibition of Fungal Growth; detection method Resazurin; Absorption (OD600-OD570); plate type 384well; NBS; CORNING #3640

## O=C(CSc1nnc2c(=O)n(-c3cccc(F)c3)ccn12)Nc1ccc(Br)cc1F
Klebsiella pneumoniae
  Inhibition: 15.26%
Candida albicans
  Inhibition: 5.02%
Cryptococcus neoformans
  Inhibition: -13.45%

## COc1ccc(NC(=O)c2ccc3nn(CC(=O)N4CCN(c5ccccc5)CC4)c(=O)n3c2)cc1
Klebsiella pneumoniae
  Inhibition: 0.73%
Candida albicans
  Inhibition: 1.58%
Cryptococcus neoformans
  Inhibition: -6.91%

## COc1ccccc1-n1ccn2c(SCc3ccc(C)cc3)nnc2c1=O
Klebsiella pneumoniae
  Inhibition: 5.79%
Candida albicans
  Inhibition: 2.57%
Cryptococcus neoformans
  Inhibition: -9.44%

## Cc1ccccc1Oc1nccn2c(=O)n(CC(=O)Nc3ccc(Cl)c(Cl)c3)nc12
Klebsiella pneumoniae
  Inhibition: 6.86%
Candida albicans
  Inhibition: 2.23%
Cryptococcus neoformans
  Inhibition: -12.87%

## COc1cccc(Oc2nccn3c(=O)n(CC(=O)Nc4ccc(C(C)C)cc4)nc23)c1
Klebsiella pneumoniae
  Inhibition: -4.77%
Candida albicans
  Inhibition: 3.55%
Cryptococcus neoformans
  Inhibition: -2.79%

## COc1cccc(-n2ccn3c(SCc4ccc(F)cc4)nnc3c2=O)c1
Klebsiella pneumoniae
  Inhibition: 3.28%
Candida albicans
  Inhibition: 1.89%
Cryptococcus neoformans
  Inhibition: -13.93%

## O=C(Cn1nc2c(SC3CCCCC3)nccn2c1=O)Nc1ccc(F)c(Cl)c1
Klebsiella pneumoniae
  Inhibition: 0.9%
Candida albicans
  Inhibition: 5.93%
Cryptococcus neoformans
  Inhibition: -24.22%

## COc1cc(NC(=O)Cn2nc3c(N4CCCC(C)C4)nccn3c2=O)cc(OC)c1 (configuration not stated)
Klebsiella pneumoniae
  Inhibition: 5.76%
Candida albicans
  Inhibition: 3.21%
Cryptococcus neoformans
  Inhibition: -46.51%

## Cc1ccc(Oc2nccn3c(=O)n(CC(=O)NCc4ccccc4Cl)nc23)cc1
Klebsiella pneumoniae
  Inhibition: 6.19%
Candida albicans
  Inhibition: 1.69%
Cryptococcus neoformans
  Inhibition: -7.33%
